Here are results for 16 compounds from PubChem BioAssay (NCATS).

Entries with a potency or affinity are not part of this list. Activity calls are given as the source filed them. Calls follow the shape of the full dose curve.

The conditions of the test: Ebola virus entry assay, green fluorescence channel.
On to `O=C(O)C[C@H](O)C[C@H](O)/C=C/c1c(C2CC2)nc2ccccc2c1-c1ccc(F)cc1`, for which the call was inactive.

For the compound `CCN1C(=O)NC(c2ccccc2)C1=O` (stereo unspecified), the compound was called inactive.

With `Nc1nc(=O)n([C@@H]2CS[C@H](CO)O2)cc1F`, the outcome was inactive.

Take `CC(C)(C)NC[C@H](O)COc1ccccc1C1CCCC1`: the call was inactive.

As to `CN=C1CN(O)C(c2ccccc2)=c2cc(Cl)ccc2=N1`, the outcome was inactive.

`CNCCC=C1c2ccccc2CCc2ccccc21`: the call was inactive.

As to `CC(=O)NC[C@H]1CN(c2ccc(N3CCOCC3)c(F)c2)C(=O)O1`, the call was inactive.

Consider `CCN(CC)CC#CCOC(=O)C(O)(c1ccccc1)C1CCCCC1` (stereo unspecified), for which the outcome was inactive.

As to `Nc1nc(NC2CC2)c2ncn([C@@H]3C=C[C@@H](CO)C3)c2n1`, the call was inactive.

For `CN1C(=O)C(O)N=C(c2ccccc2)c2cc(Cl)ccc21` (stereo unspecified), the compound was called inactive.

With `CCCCC(=O)N(Cc1ccc(-c2ccccc2-c2nn[nH]n2)cc1)[C@@H](C(=O)O)C(C)C`, the outcome was inactive.

Take `CC=CC1=C(C(=O)O)N2C(=O)[C@H](NC(=O)[C@H](N)c3ccc(O)cc3)[C@@H]2SC1`: the compound was classed as inactive.

In the case of `CO[C@@]1(NC(=O)C2SC(=C(C(N)=O)C(=O)O)S2)C(=O)N2C(C(=O)O)=C(CSc3nnnn3C)CS[C@@H]21` (stereo partly specified), the compound was called inactive.

As for `CCCCCCCN(CC)CCCC(O)c1ccc(NS(C)(=O)=O)cc1` (stereo unspecified), the call was inactive.

As for `CC(C)(O/N=C(\C(=O)N[C@@H]1C(=O)N2C(C(=O)[O-])=C(C[n+]3ccccc3)CS[C@H]12)c1csc(N)n1)C(=O)O`, the result was inactive.

Regarding `O=C(O[C@H]1CN2CCC1CC2)N1CCc2ccccc2[C@@H]1c1ccccc1`, the compound was classed as inactive.
